Experimental data as given in PubChem BioAssay (EPA / NIEHS).
Inconclusive results are not listed. The source made the active and inactive calls. Rule for the calls, unless noted: active = hit-call score of the fitted dose curve at least 0.9, where 1 is the maximum; inactive = score below 0.9.

Experiments:
[1] = biological target: Retinoic acid receptor RXR-alpha (Homo sapiens) (UniProt P19793); experiment: ATG_RXRa_TRANS: Attagene TRANS-FACTORIAL HepG2 Assay for human Retinoid X Receptor alpha (RXRa) (AID 2283012; active = hit-call score of the fitted dose curve at least 0.9, where 1 is the maximum)
Sequence of Retinoic acid receptor RXR-alpha (Homo sapiens) (P19793 whole entry, looked up, the tested form may be a part): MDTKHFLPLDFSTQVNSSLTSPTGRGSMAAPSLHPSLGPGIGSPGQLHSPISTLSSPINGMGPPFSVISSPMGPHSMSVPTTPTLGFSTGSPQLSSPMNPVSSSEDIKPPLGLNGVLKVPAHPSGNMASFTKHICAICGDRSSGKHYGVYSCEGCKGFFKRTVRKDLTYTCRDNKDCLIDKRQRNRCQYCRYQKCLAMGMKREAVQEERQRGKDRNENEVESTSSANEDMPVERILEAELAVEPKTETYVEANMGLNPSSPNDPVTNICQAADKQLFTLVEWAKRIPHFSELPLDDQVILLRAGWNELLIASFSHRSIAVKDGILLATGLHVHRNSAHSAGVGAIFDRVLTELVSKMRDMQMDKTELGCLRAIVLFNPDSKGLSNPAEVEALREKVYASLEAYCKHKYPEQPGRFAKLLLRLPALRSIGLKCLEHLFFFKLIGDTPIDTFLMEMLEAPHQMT
In short: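 HepG2 cells transiently transfected with multiplexed GAL4-UAS reporter units and chimeric NR-GAL4 fusions, dosed 24 h. Reporter mRNA measured by RT-PCR, FAM labelling, HpaI digestion and capillary electrophoresis; gain-of-signal fitted relative to DMSO baseline.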

[2] = biological target: human Thyroid Receptor alpha (THRa1), THRA (gene 7067) (UniProt P10827); experiment: ATG_THRa1_TRANS: Attagene TRANS-FACTORIAL HepG2 Assay for human Thyroid Receptor alpha (THRa1) (AID 2283014; active = hit-call score of the fitted dose curve at least 0.9, where 1 is the maximum)
Sequence of human Thyroid Receptor alpha (THRa1), THRA (gene 7067) (P10827 whole entry, looked up, the tested form may be a part): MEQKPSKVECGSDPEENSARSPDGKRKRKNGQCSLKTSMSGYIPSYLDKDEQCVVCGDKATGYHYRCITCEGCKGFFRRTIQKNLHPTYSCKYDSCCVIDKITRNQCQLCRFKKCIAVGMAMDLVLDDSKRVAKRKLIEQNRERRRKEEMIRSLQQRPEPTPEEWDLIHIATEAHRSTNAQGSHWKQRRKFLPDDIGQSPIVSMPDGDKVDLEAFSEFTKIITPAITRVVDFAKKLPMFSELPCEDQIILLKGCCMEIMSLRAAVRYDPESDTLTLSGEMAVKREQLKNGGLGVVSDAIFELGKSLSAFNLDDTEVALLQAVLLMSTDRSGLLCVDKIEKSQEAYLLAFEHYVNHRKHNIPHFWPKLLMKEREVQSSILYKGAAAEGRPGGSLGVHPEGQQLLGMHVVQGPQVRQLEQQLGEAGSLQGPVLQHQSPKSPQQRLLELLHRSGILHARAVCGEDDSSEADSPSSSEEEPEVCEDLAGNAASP
In short: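 Reporter transcript induction, read by capillary electrophoresis of 6-FAM-labelled RT-PCR products, reflects activity of a transfected THRa1-Gal4 fusion in HepG2 liver cells. Cells were dosed for 24 h; activity was fitted in the positive direction against DMSO.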

[3] = read-out: E-selectin (Homo sapiens) (UniProt P16581); experiment: BSK_3C_Eselectin: BioMAP Diversity Plus: 3C Assay for Eselectin Biomarker Activity (AID 2283015); conditions: primary human endothelial cells (HUVEC); actives raise or lower the signal;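 for outcome: cell surface E-selectin protein quantified by ELISA 24 h after dosing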
In short: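 ELISA read-out of E-selectin on endothelial monolayers after 24 h chemical treatment. Human umbilical vein primary cells served as the system, with DMSO defining baseline activity for bidirectional fitting.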

[4] = read-out: Interleukin-1 alpha (IL1a), IL1A (gene 3552); experiment: BSK_BE3C_IL1a: BioMAP Diversity Plus: BE3C Assay for Interleukin-1 alpha (IL1a) Biomarker Activity (AID 2283016); conditions: primary human bronchial epithelial cells; actives raise or lower the signal
In short: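 Human primary bronchial epithelial cells (BE3C system) were dosed with compound and IL-1a measured by ELISA 24 h later. Activity was fitted bidirectionally against DMSO baseline; cytotoxicity was tracked in parallel cultures by SRB total-protein staining.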

[5] = read-out: Monocyte Chemoattractant Protein-1 (MCP1), CCL2 (gene 6347); experiment: BSK_3C_MCP1: BioMAP Diversity Plus: 3C Assay for Monocyte Chemoattractant Protein-1 (MCP1) Biomarker Activity (AID 2283017); conditions: primary human endothelial cells (HUVEC); actives raise or lower the signal
In short: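 ELISA read-out of MCP-1 from human umbilical vein endothelial cell cultures harvested 24 h post-dosing. Gain or loss of signal was fitted relative to DMSO.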

[6] = read-out: Monocyte Chemoattractant Protein-1 (MCP1), CCL2 (gene 6347); experiment: BSK_4H_MCP1: BioMAP Diversity Plus: 4H Assay for Monocyte Chemoattractant Protein-1 (MCP1) Biomarker Activity (AID 2283018); conditions: primary human endothelial cells (HUVEC); actives raise or lower the signal
In short: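 Human umbilical vein endothelial cells (4H system) dosed with chemical; MCP-1 measured by ELISA 24 h after dosing. Bidirectional curve fitting against DMSO negative control as baseline; parallel SRB total-protein staining tracks overt cytotoxicity.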

[7] = read-out: Human Leukocyte Antigen - DR isotype (HLADR), HLA-DRA (gene 3122); experiment: BSK_3C_HLADR: BioMAP Diversity Plus: 3C Assay for Human Leukocyte Antigen - DR isotype (HLADR) Biomarker Activity (AID 2283019); conditions: primary human endothelial cells (HUVEC); actives raise or lower the signal;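 for outcome: ELISA of cell-surface HLA-DR on HUVEC 24 h after dosing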
In short: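 ELISA readout of surface HLA-DR on human umbilical vein endothelium, taken 24 h after chemical treatment. Gain- and loss-of-signal were both fitted relative to DMSO.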

[8] = read-out: Interleukin-8 (IL8), CXCL8 (gene 3576); experiment: BSK_3C_IL8: BioMAP Diversity Plus: 3C Assay for Interleukin-8 (IL8) Biomarker Activity (AID 2283020); conditions: primary human endothelial cells (HUVEC); actives raise or lower the signal
In short: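 Primary human umbilical vein endothelial cells (3C system) were exposed to test chemical for 24 h, then IL-8 was quantified by ELISA. Responses were fitted bidirectionally against DMSO vehicle as baseline.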

[9] = biological target: human Retinoid X Receptor beta (RXRb), RXRB (gene 6257) (UniProt P28702); experiment: ATG_RXRb_TRANS: Attagene TRANS-FACTORIAL HepG2 Assay for human Retinoid X Receptor beta (RXRb) (AID 2283013; active = hit-call score of the fitted dose curve at least 0.9, where 1 is the maximum)
Sequence of human Retinoid X Receptor beta (RXRb), RXRB (gene 6257) (P28702 whole entry, looked up, the tested form may be a part): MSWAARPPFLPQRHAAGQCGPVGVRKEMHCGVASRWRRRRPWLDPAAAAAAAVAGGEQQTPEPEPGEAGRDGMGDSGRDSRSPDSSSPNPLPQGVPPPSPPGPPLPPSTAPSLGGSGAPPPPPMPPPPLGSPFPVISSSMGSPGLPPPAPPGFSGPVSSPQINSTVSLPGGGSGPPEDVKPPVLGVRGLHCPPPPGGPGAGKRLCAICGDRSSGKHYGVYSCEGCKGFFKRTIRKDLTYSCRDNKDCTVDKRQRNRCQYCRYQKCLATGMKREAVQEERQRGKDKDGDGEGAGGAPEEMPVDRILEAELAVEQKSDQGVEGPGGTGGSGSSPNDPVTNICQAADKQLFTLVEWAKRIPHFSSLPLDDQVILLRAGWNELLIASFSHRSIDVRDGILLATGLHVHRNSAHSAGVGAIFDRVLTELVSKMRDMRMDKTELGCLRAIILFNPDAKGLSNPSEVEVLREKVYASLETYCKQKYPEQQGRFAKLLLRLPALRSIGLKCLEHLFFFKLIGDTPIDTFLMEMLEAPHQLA
In short: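 HepG2 cells transiently transfected with multiplexed reporter units driven by GAL4-UAS and exogenous chimeric NR-Gal4 proteins; treated 24 h. Reporter mRNA measured by RT-PCR, 6-FAM labelling and capillary electrophoresis; gain-of-signal fitted versus DMSO baseline.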

Sequence of E-selectin (Homo sapiens) (P16581 whole entry, looked up): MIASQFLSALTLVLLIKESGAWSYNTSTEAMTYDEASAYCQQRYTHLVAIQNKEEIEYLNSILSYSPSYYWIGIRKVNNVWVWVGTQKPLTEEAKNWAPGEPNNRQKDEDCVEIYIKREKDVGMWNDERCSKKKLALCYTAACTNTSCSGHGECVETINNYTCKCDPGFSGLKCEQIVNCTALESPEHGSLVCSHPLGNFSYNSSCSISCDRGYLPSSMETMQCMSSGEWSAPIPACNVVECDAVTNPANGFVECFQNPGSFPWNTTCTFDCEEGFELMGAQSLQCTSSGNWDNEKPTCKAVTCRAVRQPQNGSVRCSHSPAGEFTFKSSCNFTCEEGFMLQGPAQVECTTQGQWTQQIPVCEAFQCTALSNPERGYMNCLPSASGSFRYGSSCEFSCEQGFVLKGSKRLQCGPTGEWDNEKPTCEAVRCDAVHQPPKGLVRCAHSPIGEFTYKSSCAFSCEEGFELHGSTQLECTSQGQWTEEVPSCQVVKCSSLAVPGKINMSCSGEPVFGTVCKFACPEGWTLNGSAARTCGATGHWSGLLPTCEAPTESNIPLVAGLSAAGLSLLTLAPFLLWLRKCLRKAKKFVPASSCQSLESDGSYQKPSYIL

CC1COc2ccccc2N1C(=O)C(Cl)Cl (configuration not stated)
outcome [1]: inactive | outcome [2]: inactive | AC50 [3]: 20 µM (active) | AC50 [4]: 5.26 µM (active) | outcome [5]: inactive | outcome [6]: inactive | AC50 [7]: 7.04 µM (active) | outcome [8]: inactive

O=C(Oc1ccccc1)c1ccc(O)cc1
outcome [9]: inactive | outcome [2]: inactive

N#Cc1ccc(CC(=NNC(=O)Nc2ccc(OC(F)(F)F)cc2)c2cccc(C(F)(F)F)c2)cc1
outcome [1]: inactive | outcome [3]: inactive | outcome [4]: inactive | outcome [5]: inactive | outcome [6]: inactive | outcome [7]: inactive | outcome [8]: inactive

CCc1ccc(C=O)cc1
outcome [9]: inactive

Nc1ccc(S(=O)(=O)O)c(N)c1
outcome [9]: inactive

Cc1cccc(Nc2ccccc2C(=O)O)c1C
outcome [9]: inactive | outcome [2]: inactive

Fc1c(F)c(F)c(Br)c(F)c1F
outcome [9]: inactive

CCCCCCC#CC(=O)OC
outcome [1]: inactive | outcome [2]: inactive

CCCC[n+]1ccccc1
outcome [9]: inactive

NNc1nc(-c2ccc(N)cc2)cs1
outcome [9]: inactive

O=C[C@@H](O)[C@H](O)[C@H](O)CO
outcome [1]: inactive | outcome [2]: inactive

O=C1CCCCCCCCCCOCCCCO1
outcome [1]: inactive | outcome [2]: inactive

CC[C@]12CCCN3CCc4c(n(c5ccccc45)[C@@](O)(C(=O)OC)C1)[C@@H]32
outcome [9]: inactive | AC50 [2]: 28.5 µM (active)

CC1(C)[C@H]2CC[C@]1(C)[C@H](O)C2
outcome [9]: inactive

CCCCC/C=C/C=C/C=O
outcome [1]: inactive | outcome [2]: inactive | AC50 [3]: 30.1 µM (active) | AC50 [4]: 20 µM (active) | AC50 [5]: 29.4 µM (active) | AC50 [6]: 36.3 µM (active) | AC50 [7]: 20 µM (active) | AC50 [8]: 31.8 µM (active)

COCCCOc1ccnc(CS(=O)c2nc3ccccc3[nH]2)c1C (configuration not stated)
outcome [9]: inactive | AC50 [2]: 100 µM (active)

OC[C@H]1O[C@H](O[C@]2(CCl)O[C@H](CCl)[C@@H](O)[C@@H]2O)[C@H](O)[C@@H](O)[C@H]1Cl
outcome [1]: inactive | outcome [3]: inactive | outcome [4]: inactive | outcome [5]: inactive | outcome [6]: inactive | outcome [7]: inactive | outcome [8]: inactive

Clc1sc(Cl)c(Cl)c1Cl
outcome [9]: inactive

CC(C)=CCCC(C)CC=O (configuration not stated)
outcome [9]: inactive | outcome [2]: inactive

Cc1ccccc1C=O
outcome [9]: inactive

CC(=O)C=CC1=C(C)CCCC1(C)C
AC50 [9]: 43.9 µM (active)

CSc1nc(NC2CC2)nc(NC(C)(C)C)n1
AC50 [9]: 22.7 µM (active) | outcome [2]: inactive

Nc1cc([N+](=O)[O-])ccc1O
outcome [1]: inactive | outcome [3]: inactive | outcome [4]: inactive | outcome [5]: inactive | outcome [6]: inactive | outcome [7]: inactive | outcome [8]: inactive

Clc1ccc2c(c1)C(N1CCNCC1)=Nc1ccccc1O2
AC50 [9]: 55.3 µM (active)

C=C(C)C(=O)Nc1ccc(Cl)c(Cl)c1
AC50 [9]: 41 µM (active)

O=C1c2ccccc2C(=O)N1SC1CCCCC1
AC50 [9]: 44.4 µM (active)

CC(=O)[O][Al][O]C(C)=O
AC50 [9]: 44.5 µM (active)

O=C1O[C@@H]2[C@@H](O)[C@H](O)O[C@@H]2[C@H]1O
outcome [9]: inactive

O=C(OCc1ccccc1)C(=O)OCc1ccccc1
outcome [9]: inactive

COc1c(Cl)c(Cl)c(Cl)c(Cl)c1Cl
AC50 [9]: 6.22 µM (active)

CCCCCCCCCOC(C)=O
outcome [1]: inactive | outcome [2]: inactive

CC(=O)[C@H]1CC[C@H]2[C@@H]3CC=C4C[C@@H](O)CC[C@]4(C)[C@H]3CC[C@]12C
outcome [1]: inactive | outcome [2]: inactive | outcome [3]: inactive | outcome [4]: inactive | outcome [5]: inactive | outcome [6]: inactive | outcome [7]: inactive | outcome [8]: inactive

C=C(C)C(=O)O[C@H]1C[C@@H]2CC[C@@]1(C)C2(C)C
outcome [1]: inactive | AC50 [3]: 15.1 µM (active) | AC50 [4]: 20 µM (active) | AC50 [5]: 20 µM (active) | AC50 [6]: 5.54 µM (active) | AC50 [7]: 9.37 µM (active) | AC50 [8]: 20 µM (active)

Nc1cccc(S(=O)(=O)c2cccc(N)c2)c1
outcome [1]: inactive | outcome [2]: inactive

CCCCCCCCC=O
outcome [1]: inactive | outcome [3]: inactive | outcome [4]: inactive | outcome [5]: inactive | outcome [6]: inactive | outcome [7]: inactive | outcome [8]: inactive

C=C(C)C(=O)OCCOC(=O)CC(C)=O
outcome [9]: inactive

CCN(CC)CCOC(=O)c1ccc(N)cc1
outcome [9]: inactive

c1cc(C(c2ccc(OCC3CO3)cc2)c2ccc(OCC3CO3)cc2)ccc1OCC1CO1 (configuration not stated)
outcome [2]: inactive

CCCCCCCCCCCCCCCCCC(=O)OCC(CC)CCCC (configuration not stated)
outcome [9]: inactive | outcome [3]: inactive | outcome [4]: inactive | outcome [5]: inactive | outcome [6]: inactive | outcome [7]: inactive | outcome [8]: inactive
